The results in this text go back to PubChem BioAssay AID588592 (Sanford-Burnham Center for Chemical Genomics, 2011).

SMILES strings stand for the structures. The list shows a part of the results. The source made the active and inactive calls. No rule for the calls is given here.

By EC50 is commonly meant the concentration that produces a half-maximal response.

The experiment in a line: fluorescence interference of Apaf-1 activator hits, dose response, artefact control for Apaf-1 activator project (AID 588592). The following applies: fluorescence interference counterscreen, Apaf-1 activator assay. For orientation: The purpose of a counterscreen is to sort out artefacts and off-target activity.
In the case of `C=CC1=C(C(=O)O)N2C(=O)[C@@H](NC(=O)/C(=N\OCC(=O)O)c3csc(N)n3)[C@H]2SC1`, the EC50 is > 100 µM (inactive).

As to `C=C(C)C(=O)Nc1cccc(C2=NOC3(C2)C[C@H](C(N)=O)N(C(=O)C(c2ccccc2)c2ccccc2)C3)c1` (some centres undefined), the EC50 is > 100 µM (inactive).

For the molecule `C=CC1=C(C(=O)O)N2C(=O)[C@@H](NC(=O)/C(=N/OCC(=O)O)c3csc(N)n3)[C@H]2SC1`, the EC50 was > 100 µM (inactive).

Regarding `CCN(CC)CCOc1ccc2c(c1)C(=NNC(=O)c1ccccn1)c1cc(OCCN(CC)CC)ccc1-2`, the EC50 was > 100 µM (inactive).
